{
  "source": "PubChem BioAssay (NCATS)",
  "note": "“And” between values parts separate entries of the source, which are not always exact repeats. Equal values may be shown once. Results filed as inconclusive are left out. The source made the active and inactive calls. The call rests on the fitted dose curve; in most records, active means well fitted activation curve with a large enough effect; inconclusive means small, poorly fitted or top-dose-only effect; inactive means no such curve, though single readings can be large or run the other way. Starred links: 1 amine or outer side, 2 acyl side, 3 side chain; linkers in the order of their positions; H or OH if unused. Positions of bridges follow the written chain, without caps; N, C: chain ends. Non-standard residues stand in square brackets, D forms with d. Residues, ends and D or L forms follow the SMILES beside them. Chains are numbered I, II in the order given. Actinocin(9to1) = Cc1c2oc3c(C)ccc(C(=O)[*:1])c3nc-2c(C(=O)[*:2])c(N)c1=O; NMeV = CN[C@H](C(=O)O)C(C)C; Sar = CNCC(=O)O",
  "data": [
    {"biological_target": "Cellular tumor antigen p53 (Homo sapiens) (UniProt P04637)", "sequence (P04637 whole entry, looked up)": "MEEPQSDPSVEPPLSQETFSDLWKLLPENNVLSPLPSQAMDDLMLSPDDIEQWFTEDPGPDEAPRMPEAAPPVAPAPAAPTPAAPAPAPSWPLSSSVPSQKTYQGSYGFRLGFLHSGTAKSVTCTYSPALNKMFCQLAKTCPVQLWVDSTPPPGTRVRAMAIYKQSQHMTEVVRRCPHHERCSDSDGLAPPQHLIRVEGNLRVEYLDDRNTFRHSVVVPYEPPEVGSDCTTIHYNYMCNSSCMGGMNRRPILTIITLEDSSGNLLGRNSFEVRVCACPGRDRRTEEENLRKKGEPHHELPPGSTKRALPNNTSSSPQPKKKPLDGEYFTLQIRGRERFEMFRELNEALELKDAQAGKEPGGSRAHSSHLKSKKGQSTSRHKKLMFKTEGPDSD", "assay": "Primary qHTS for small molecule compounds that upregulate eGFP-tagged delta133p53alpha (in N-terminal) cells. (AID 2060322); further: nearly all actives have a fitted effect of over 75% in size; further: potency means the concentration at half of the fitted maximal effect;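 on activation: series mostly up to about 56 µM; 0% = DMSO vehicle and 100% = reference activator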", "details": "NCI-H358 eGFP-delta133p53alpha fluorescence, 24 h; activation: active compounds read high", "method_in_brief": "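NCI-H358 cells pre-induced 24 h with 10 ng/ml doxycycline for eGFP-delta133p53alpha, plated dox-free and exposed 24 h at 37C to titrated compounds. Fixed, Hoechst-stained; gated GFP peak intensity by laser scanning cytometry, normalized to DMSO (0%) and 57.5 uM 5-azacytidine (100%).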", "values": [
      {"smiles": "O=C(O)C(Cc1cc(I)c(O)c(I)c1)c1ccccc1", "note": "(stereo not drawn)", "activation": "-19.8% (inactive)"},
      {"smiles": "COCC(=O)Nc1c(I)c(C(=O)NCC(O)CO)c(I)c(C(=O)N(C)CC(O)CO)c1I", "note": "(stereo not drawn)", "activation": "-4.18% (inactive)"},
      {"smiles": "CN(C)[C@@H]1C(=O)C(C(=O)NCN2CCCC2)=C(O)[C@@]2(O)C(=O)C3=C(O)c4c(O)cccc4[C@@](C)(O)C3C[C@@H]12", "note": "(stereo partly drawn)", "activation": "-13% (inactive)"},
      {"smiles": "COc1cccc2c1C(=O)c1c(O)c3c(c(O)c1C2=O)C[C@@](O)(C(=O)CO)C[C@H]3O[C@H]1C[C@H](N)[C@H](O)[C@H](C)O1", "activation": "-35.6% (inactive)"},
      {"smiles": "NC(=O)N1c2ccccc2CC(=O)c2ccccc21", "activation": "19.2% (inactive) and 34.6% (inactive)"},
      {"smiles": "CCc1c(C)nc2c(-c3cnn(-c4cc(CO)ccn4)c3)c[nH]n2c1=O", "activation": "5.67% (inactive)"},
      {"smiles": "Cc1c2oc3c(C)ccc(C(=O)N[C@@H]4C(=O)N[C@H](C(C)C)C(=O)N5CCC[C@H]5C(=O)N(C)CC(=O)N(C)[C@@H](C(C)C)C(=O)O[C@@H]4C)c3nc-2c(C(=O)N[C@@H]2C(=O)N[C@H](C(C)C)C(=O)N3CCC[C@H]3C(=O)N(C)CC(=O)N(C)[C@@H](C(C)C)C(=O)O[C@@H]2C)c(N)c1=O", "note": "(I: T[dV]P[Sar][NMeV] / II: T[dV]P[Sar][NMeV]; ester I:1-I:C, II:1-II:C; linker I:N-II:N via Actinocin(9to1))", "Potency": "11 nM (active)"},
      {"smiles": "CC(C)CCCC(C)NCCC(C)C", "note": "(stereo not drawn)", "activation": "-13.4% (inactive)"},
      {"smiles": "Nc1cccc2c1CN(C1CCC(=O)NC1=O)C2=O", "note": "(stereo not drawn)", "activation": "21.6% (inactive) and -10.9% (inactive)"},
      {"smiles": "NS(=O)(=O)c1ccc(Cl)c(S(N)(=O)=O)c1", "activation": "-10% (inactive)"},
      {"smiles": "CN1CC(=O)NC1=N", "activation": "-5.08% (inactive)"},
      {"smiles": "Cc1ccccc1C(C(=O)NC1CCCC1)N(C(=O)Cn1cnc2ccccc21)c1cccc(F)c1", "note": "(stereo not drawn)", "activation": "-4.95% (inactive)"},
      {"smiles": "CC[N+](CC)(CC(=O)Nc1c(C)cccc1C)Cc1ccccc1", "activation": "-10.9% (inactive)"},
      {"smiles": "C[C@]12C=CC(=O)C=C1CC[C@@H]1C2=CC[C@]2(C)[C@@H](C(=O)CN3CCN(c4cc(N5CCCC5)nc(N5CCCC5)n4)CC3)CC[C@@H]12", "activation": "-22.1% (inactive)"},
      {"smiles": "C/C(=C(\\CCO)SS/C(CCO)=C(\\C)N(C=O)Cc1cnc(C)nc1N)N(C=O)Cc1cnc(C)nc1N", "activation": "-9.6% (inactive)"},
      {"smiles": "COc1ccc(O)cc1", "activation": "1.69% (inactive)"},
      {"smiles": "CCn1cc(C(=O)O)c(=O)c2cnc(N3CCNCC3)nc21", "activation": "0.837% (inactive)"},
      {"smiles": "CCC1NC(=O)c2cc(S(N)(=O)=O)c(Cl)cc2N1", "note": "(stereo not drawn)", "activation": "-21.8% (inactive)"},
      {"smiles": "COC(=O)N[C@H](C(=O)N1CCC[C@@H]1c1ncc(-c2ccc(-c3ccc(-c4cnc([C@@H]5CCCN5C(=O)[C@@H](NC(=O)OC)C(C)C)[nH]4)cc3)cc2)[nH]1)C(C)C", "activation": "77.3% (inactive)"},
      {"smiles": "CC(C)(O)Cn1c(NC(=O)c2ccc(-c3cn[nH]c3)s2)nc2cc(CN3CCOCC3)ccc21", "Potency": "3850 nM (active)"},
      {"smiles": "Nc1ccc(C(=O)N2CC3CC(CN(Cc4ccccc4)C3)C2)cc1", "activation": "-6.21% (inactive)"},
      {"smiles": "CN1N=C(C(N)=O)CCC1=O", "activation": "-6.21% (inactive)"},
      {"smiles": "C[C@H](N)C(=O)N[C@@H](C)C(=O)NC1[C@H]2CN(c3nc4c(cc3F)c(=O)c(C(=O)O)cn4-c3ccc(F)cc3F)C[C@@H]12", "note": "(stereo partly drawn)", "activation": "-33.3% (inactive)"},
      {"smiles": "CN(C)c1ccc(C(=O)NCCCCCC(=O)NO)cc1", "activation": "10.1% (inactive)"},
      {"smiles": "N=C(N=C(N)N)N1CCOCC1", "activation": "1.67% (inactive) and -4.92% (inactive)"},
      {"smiles": "CCC[C@@H]1C[C@@H](C(=O)N[C@@H]([C@H]2O[C@H](SC)[C@H](O)[C@@H](O)[C@H]2O)[C@@H](C)O)N(C)C1", "activation": "-5.08% (inactive)"},
      {"smiles": "C[C@@H](O)[C@H]1C(=O)N2C(C(=O)O)=C([C@H]3CCCO3)S[C@H]12", "activation": "-8.47% (inactive)"},
      {"smiles": "c1ccc(CNCCNCc2ccccc2)cc1", "activation": "2.51% (inactive)"},
      {"smiles": "C[N+]1(CC2COC(c3ccccc3)(C3CCCCC3)O2)CCCCC1", "note": "(stereo not drawn)", "activation": "10.9% (inactive)"},
      {"smiles": "O=c1cc[nH]c(=S)[nH]1", "activation": "7.34% (inactive)"},
      {"smiles": "CC(=CC(=O)Nc1ccccc1C(=O)O)c1ccc2ccccc2c1", "activation": "-15.6% (inactive)"},
      {"smiles": "CCN(CC)C(=O)C1CN2CCc3cc(OC)c(OC)cc3C2CC1OC(C)=O", "note": "(stereo not drawn)", "activation": "-9.21% (inactive)"},
      {"smiles": "COc1ccc(S(=O)(=O)N2c3ccc(Cl)cc3[C@@](O)(c3ccccc3Cl)[C@H]2C(=O)N2CCC[C@@H]2C(N)=O)cc1OC", "activation": "-10.9% (inactive)"}
    ]}
  ]
}
